Results published in ChEMBL document CHEMBL3988442, “University of Dundee, Small-Polar-MMV Screening Library” (2021).
Hit rate of the full screen: of about 48,000 compounds, about 13,000 (27%) showed an effect of 50% or more. Some of the results follow.

System: Wolbachia pipientis
Experiment: Anti-Wolbachia Cell-Based Screen
Type: functional
Set-up: scale not given: in the data most compounds retested in dose-response had high values
Details: 5 µM

Structure (SMILES) | Percent Effect
O=C(O)C(F)(F)F.O=C(c1ccoc1)N1C[C@@H]2OCCN(c3ncccn3)[C@@H]2C1 | 85.6%
CCN(C)C[C@@H]1CN(C(=O)c2cc(C(F)(F)F)n[nH]2)C[C@@H]1CO | 95.2%
CNc1nc(CNC(=O)Nc2ccccc2OC(C)C)cs1 | -5.433%
Cc1csc(N2CCN(CC(=O)Nc3nncs3)CC2C)n1 (stereo unspecified) | 1.073%
CCC(Nc1nc(C(C)C)nc2c1cnn2C)c1ccncc1 (stereo unspecified) | -4.681%
Cc1cc(C)n(CC2CN(Cc3noc(C4CC4)n3)CCO2)n1 (stereo unspecified) | 115.4%
Cc1nc(CSCCC(=O)NCc2cccnc2N(C)C)cs1 | -3.36%
Cc1nn(C)c2nc(N3CCC(C(O)c4nccn4C)CC3)sc12 (stereo unspecified) | -3.971%
Cc1ccccc1C(=O)NCCC(=O)NS(=O)(=O)c1cccnc1 | -14.99%
O=S(=O)(N[C@H]1CC[C@H]1NC1Cc2ccccc2C1)c1cccnc1 | 1.504%
CC(C)N(C(=O)Cn1c(-c2ccco2)cc2cccnc21)C(C)C.Cl | 129.4%
Cc1nn(C)c(Oc2cccc(F)c2)c1NC(=O)C1CCOCC1 | 12.99%
Cn1nccc1C1CCN(Cc2csc(-c3ncccn3)n2)CC1 | 5.984%
CC1CCN(CCCNC(=O)Nc2cc3c(cc2Br)OCCO3)CC1 | -0.7212%
CC(c1ccncn1)N(C)S(=O)(=O)NCc1ccccc1 (stereo unspecified) | 110.9%
COc1ccccc1CN1CCCC(Cc2nccnc2N)C1 (stereo unspecified) | 104.1%
CS(=O)(=O)c1ccc2c(c1)N(C(=O)Cc1cccc(F)c1)CCC2 | 1.079%
COc1ccc(CN2CCC(c3nnc(-c4scnc4C)o3)CC2)cc1 | 115.7%
COc1ccc(Cl)cc1-n1c(COC(C)C)n[nH]c1=O | 9.918%
CCS(=O)(=O)N1Cc2ncn(C)c2C(COCC2CCOCC2)C1.O=C(O)C(F)(F)F (stereo unspecified) | -11.73%
CN1C(=O)CC(C(=O)O)C12CCN(Cc1ccc(Cl)cc1F)CC2 (stereo unspecified) | 5.202%
Cc1nnc(NC(=O)NCc2ccoc2)s1 | 74.81%
CCNC(=O)[C@@H]1C[C@H](N)CN1C(=O)CCc1ccc(C)c(C)c1 | -20.38%
COc1ccc(CNC(=O)C(NC(=O)Cc2ccccc2)C(C)C)cn1 (stereo unspecified) | 88.86%
CCCn1ncnc1C(C)NC(=O)C1CCN(CC(N)=O)CC1 (stereo unspecified) | -16.66%
Cn1cc(CCCNC(=O)NC2CCN(CC(F)(F)F)C2=O)cn1 (stereo unspecified) | -5.145%

Structure (SMILES) | Percent Effect
Cc1nc(CN2CCC3(CC2)CC(c2cccnc2)C(=O)N3C)cs1.O=C(O)C(F)(F)F.O=C(O)C(F)(F)F (stereo unspecified) | 114.5%
CCC(NS(C)(=O)=O)c1ccccc1OC (stereo unspecified) | -5.645%
CCNC(=O)N1CCCCC1CCNS(C)(=O)=O (stereo unspecified) | -13.96%
CSc1nc2ncc3c(=O)n(CCN4CCCCC4)ccc3n2n1 | 124.9%
Cl.O=C(C1CCCCC1)N1CCC2(CC1)CNCc1ccccc12 | 2.33%
CCN1CCC(CNCc2cc(C)ccc2OC)C1 (stereo unspecified) | 23.09%
CCC(=O)N1CCc2nc3cc(OC)c(OC)cc3c(=O)n2CC1 | -9.574%
COc1ccc(CN2CCc3c(nc(-c4ccccn4)[nH]c3=O)C2)cc1 | 130.9%
Cc1nnc(CN(C)CCOc2cccc(Cl)c2)o1 | 6.512%
CCn1c(CN(C)C)nnc1C1CCN(Cc2ccc(Cl)cc2F)CC1 | -5.252%
CSc1[nH]c(=O)c(C(=O)N2CCCC2c2cccs2)cc1C#N (stereo unspecified) | 109.4%
CN(C(=O)OC(C)(C)C)C1CCN(C(=O)c2cc(Cl)c[nH]2)C1 (stereo unspecified) | 3.471%
COc1ccnc(N(C)Cc2c(C)noc2C)n1 | 0.6416%
O=C1[C@@H]2C[C@H](O)CCN2C(=O)CN1CCSc1ccccn1 | 99.26%
O=C(c1ccnc(N2CCOC(C(F)(F)F)C2)c1)N1CCCC1 (stereo unspecified) | 104.2%
NC(=O)N1CCCC(C(=O)NCCc2nc(Cc3ccccc3)no2)C1 (stereo unspecified) | 5.914%
O=C(C1CCCN1S(=O)(=O)C1CCCC1)N1CCSCC1 (stereo unspecified) | -23.1%
O=c1c2ccccc2nnn1CN(CC1CCOC1)C1CC1 (stereo unspecified) | -7.02%
Cc1nc(CN(C)c2nccc(C(F)(F)F)n2)cs1 | -8.606%
COc1ccc(CNC(C)c2ccc3[nH]c(=O)[nH]c3c2)cc1 (stereo unspecified) | 1.768%
CNc1nc(CNC(=O)Nc2cccc(-c3nnco3)c2)cs1 | -5.762%
CCn1nc(Br)nc1Sc1ccccc1NC(C)=O | 119.4%
Cn1cc(N2CCC(NC(=O)c3c(F)cccc3F)C2=O)cn1 (stereo unspecified) | -6.231%
COc1ccc(C2CN(c3nc(C)cc(C)n3)CCN2C(C)=O)cc1 (stereo unspecified) | 87.97%
Cc1cccc(C(=O)NC(CN2CCCC2=O)c2ccccc2)n1 (stereo unspecified) | -6.295%
CCO[C@H]1CCN(S(=O)(=O)c2cn(C)cn2)[C@H]1Cc1ccccc1.O=C(O)C(F)(F)F | -2.456%

Structure (SMILES) | Percent Effect
COCc1cccc(C(=O)N2CCCN(C(=O)OCC(C)C)CC2)c1 | 8.994%
CC(=O)NCCn1ccnc1-c1cccc(C(C)N(C)C)c1 (stereo unspecified) | 4.198%
O=C(NC1CCC1)[C@H]1CCS(=O)(=O)[C@@H]2CN(CCc3ccccc3)C[C@H]12.O=C(O)C(F)(F)F | 0.08141%
CN1CC[C@H](c2ccccc2)[C@@H]2[C@H]1CCCCN2C(=O)c1cnccn1 | -5.726%
c1cc2c(cc1-c1noc3c1CN(C1CCSC1)CC3)OCO2 (stereo unspecified) | 2.821%
COC(=O)C1=NOC(Cc2cc(OC)c3c(c2)OCO3)C1 (stereo unspecified) | 94.65%
CC(Cn1ccnc1)NC(=O)C1(c2ccc(F)cc2)CC1 (stereo unspecified) | 6.075%
Cc1cc(NC(N)=O)ccc1OCC(F)(F)F | 6.991%
Cc1ccc2cc(C(=O)N3CCN(C(=O)N(C)C)CC3)ccc2n1 | 1.001%
CCN1CCN(CC(=O)N2CCOC(Cc3ccc(OC)cc3)C2)CC1 (stereo unspecified) | -7.63%
CCc1cnc(CNC(=O)NC2CC(C)(C)OC2(C)C)s1 (stereo unspecified) | 0.9333%
O=C1CC[C@H]2CN(Cc3cccc(F)c3)CC[C@H]2N1CCc1c[nH]cn1 | -2.492%
Cc1noc(Cl)c1CCC(=O)N1CCN(c2ncccn2)CC1 | 8.959%
CN(C)CCN1CCO[C@@H]2CN(C(=O)Cc3ccsc3)CC[C@@H]2C1 | 102.6%
CCn1cc(S(=O)(=O)N2CCN(S(=O)(=O)c3ccc(Br)s3)CC2)cn1 | 99.05%
CCS(=O)(=O)c1ccc(N2CCC(NC(=O)CCC(C)C)CC2)cc1 | 4.61%
Cc1cc(C)n(CC(=O)Nc2cc(-c3ccncc3)[nH]n2)n1 | 0.2765%
CCS(=O)(=O)N1CCn2cc(CN(C)Cc3ccco3)nc2C1 | -9.31%
CCC1=N[C@@]2(CC[C@@H]3CN(Cc4ccccc4F)C[C@@H]32)C(=O)N1.O=C(O)C(F)(F)F | -10.48%
COc1cccc(C(=O)N2CCc3ncnc(C)c3CC2)c1 | -6.547%
CC(C)(C)OC(=O)N1CCC(C(=O)NCCNc2ncccn2)CC1 | 98.46%
COCCOc1ccc(NC(=O)N2CCCC2c2cc(C)no2)cn1 (stereo unspecified) | -1.531%
CCc1ncncc1C(=O)N1CCOC(c2nc(C)n[nH]2)C1 (stereo unspecified) | 2.402%
COc1ccc(S(=O)(=O)NCCC(O)c2ccoc2)c(C)c1 (stereo unspecified) | 14.16%
CC(C)c1ncc2c(n1)CN(Cc1nc(-c3ccco3)no1)CC2 | 103.4%
Cc1ccc(CN2CCc3onc(C(=O)NC(C)C)c3C2)o1.O=C(O)C(F)(F)F | 106.2%

Structure (SMILES) | Percent Effect
O=C(C[C@@H]1COC[C@H]2CN(C(=O)c3ccccn3)C[C@@H]12)N1CCCC1.O=C(O)C(F)(F)F | 106.7%
CCn1nc(CC(C)C)cc1C(=O)N1CC[C@@H](O)C1 | -2.224%
CC(=O)Nc1ccc(CN2CCc3[nH]cnc3C2c2ccc(C)o2)cc1 (stereo unspecified) | -0.8872%
N#Cc1ccc(CN2CCC(c3ccnn3CCO)CC2)cc1 | -5.885%
Cc1noc(C)c1CCC(=O)N1CCOCC1CC(=O)N1CCCC1 (stereo unspecified) | 72.16%
Cc1ccc(C)c(SCC(=O)Nc2cccc(C(=O)N(C)C)n2)c1 | -1.523%
Cn1c(SCC2OCCc3ccccc32)n[nH]c1=O (stereo unspecified) | -11.92%
CCc1cnc(N2CCCC(CCC(N)=O)C2)nc1 (stereo unspecified) | 109.3%
COC(=O)NCC(=O)N1CCCCC1c1nc2cc(F)ccc2[nH]1 (stereo unspecified) | -29.13%
O=c1cc2c(nn1CN1CCN(c3cccc(Cl)c3)CC1)CCC2 | -5.597%
CC(C)Cc1cc(C(=O)NCC(O)CN2CCCCCC2)on1 (stereo unspecified) | -21.74%
CCCc1nnsc1C(=O)NCC1CCN(S(C)(=O)=O)CC1 | -2.324%
CCn1cnnc1C1CCN(C(=O)c2cccc3c2ccn3C)CC1 | 4.279%
COc1ccc2c(c1)CN(Cc1nc3ccsc3c(=O)[nH]1)CC2 | -2.354%
Cn1nc(CNC(=O)C2CCCC2)cc1C1CC1 | -4.336%
CN(Cc1cccnc1)CC1CCOc2ccccc2C1 (stereo unspecified) | 1.385%
COCC1c2nnn(CC3CC3)c2CCN1C(=O)Cc1cccs1 (stereo unspecified) | 9.028%
CCc1ccc(CN2CCc3[nH]nc(C(=O)N4CCNC(=O)C4)c3C2)o1 | -23.7%
CN(C)Cc1cc(CC2(NCc3ccc(C#N)cc3)COC2)no1 | 1.695%
Cl.Cl.Cl.OC(CN1CCN(Cc2cccnc2)CC1)c1cccs1 (stereo unspecified) | -1.04%
CCNC(=O)NC(=O)CSC(C)c1c(F)cccc1F (stereo unspecified) | 4.576%
Cc1csc(C2(NCC(O)COc3ccc(F)cc3)CCC2)n1 (stereo unspecified) | -11.72%
CCc1csc(C2CCCN(C(=O)c3cnc[nH]3)C2)n1 (stereo unspecified) | 106.6%
